Most compounds without a hit are left out; they make up all but 2.9% or so of the library.
Integrin act MD: qHTS for Activators of Integrin-Mediated Alleviation for Muscular Dystrophy; alpha7betagal myoblasts, beta-gal FDG fluorescence, 48 h; Potency, µM (doses to about 38.3 µM), without a hit: at the highest dose activation, actives largely listed as activators; 350,000 tested, 0.064% active; active = well fitted activation curve with a large enough effect; inconclusive = small, poorly fitted or top-dose-only effect; inactive = no such curve, though single readings can be large or run the other way;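 also: potency is read from the fitted curve at half-maximal effect; 100% = response of the positive control SU9516; nearly all actives have a fitted effect of over 60% in size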
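alpha7betagal+/- myoblasts (passage 13, 250/well) treated 48 h at 37C with compounds at 1:260 dilution of DMSO stock. Lysed, then beta-galactosidase activity read as FDG fluorescence (ex 480/em 540) after 30 min, with pre-read for autofluorescence.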
DRD3 agonist: qHTS of D3 Dopamine Receptor Agonist: qHTS. D(3) dopamine receptor (Homo sapiens), P35462. D3R DiscoveRx beta-arrestin cells, luminescence, 90 min. max activation, %. 410,000 tested, 0.58% active. AID 652048, 2013; in the data active = max activation above about 30%; also: 0% is about no effect
Target sequence (P35462 whole entry, looked up): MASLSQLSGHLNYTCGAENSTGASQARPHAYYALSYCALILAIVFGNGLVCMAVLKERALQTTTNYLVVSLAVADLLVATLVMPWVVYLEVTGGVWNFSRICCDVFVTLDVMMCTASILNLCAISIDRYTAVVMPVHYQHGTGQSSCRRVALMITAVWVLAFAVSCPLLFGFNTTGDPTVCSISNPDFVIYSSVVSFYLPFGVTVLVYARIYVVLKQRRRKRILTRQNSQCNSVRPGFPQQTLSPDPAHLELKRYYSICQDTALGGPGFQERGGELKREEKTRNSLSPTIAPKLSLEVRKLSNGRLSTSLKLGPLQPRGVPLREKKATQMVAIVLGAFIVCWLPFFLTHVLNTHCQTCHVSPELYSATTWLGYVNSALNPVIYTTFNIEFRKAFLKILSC
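Cells at 1500/well, incubated overnight, then treated with pinned compounds (dopamine as control) for 90 min at 37 degrees C. DiscoveRx reagent added for 30 - 60 minutes at room temperature; luminescence read.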
D3 antag: qHTS of D3 Dopamine Receptor Antagonist: qHTS | D(3) dopamine receptor (Homo sapiens), P35462 | D3R cells, DiscoveRx beta-arrestin luminescence, antagonist mode; stronger effect = lower value | max response, negative = inhibition, % | 360,000 tested, 2.5% active; in the data active = max response below about -50%; inconclusive = no clear call, values can overlap the other calls; also: % is scaled to controls: 0 for no effect and ±100 for the full control effect
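Cells plated overnight at 1500 cells/well, then exposed to library compounds with dopamine controls for 90 minutes at 37 degrees C. DiscoveRx reagent added for 30–60 minutes at room temperature; luminescence read, quantitative HTS format.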
Starred values were filed as active, the others as inactive; ? = inconclusive; nt = not tested or not shown; ! = not active in a repeat; [ ] = dose if it differs, or a comment.

SMILES | Integrin act MD | DRD3 agonist | D3 antag
COC(=O)C1=C(C)N(CCCC(=O)O)C(=O)NC1c1ccccc1OS(=O)(=O)c1ccccc1[N+](=O)[O-] (stereo unspecified) | 18% | 9 | -9
COc1ccc(C(=O)/C=C/Nc2ccc([N+](=O)[O-])cc2C)cc1OC | 1% | -8 | 7
CCc1ccccc1NC(=O)CN1CCN(C(=O)c2cccc(-n3cnnn3)c2)CC1 | -2% | -2 | 6
Cc1ccc([N+](=O)[O-])c(OCCN2CCNCC2)c1 | 43% | 27 | -62*
CCCCC/C=C/C1=CC(=O)C[C@H](c2ccc3c(c2)OCO3)C1 | -12% | 51* | -1
O=C(NCCC(=O)N1CCCCCCC1)c1ccc(Br)cc1 | 15% | -9 | -7
Clc1ccc2[nH]c3c(c2c1)CNCC3 | 1% | -34 | -98*
CCOC(=O)C1=C(C)N(c2ccc(OC)cc2)C(=O)/C1=C\c1ccc(O)c(OCC)c1 | -36% | -2 | -26
O=C(CCc1ccccc1)NNC(=S)NCc1ccc(Cl)cc1 | 2% | 4 | 15
Cn1c(N)c(N=O)c(=O)n(C)c1=O | 3% | 2 | -10
CCN(CC)CCOc1ccc(/C(=C(\Cl)c2ccccc2)c2ccccc2)cc1 | nt | nt | -65*
CCOc1ccc(-c2nc[nH]c2[N+](=O)[O-])cc1 | ? | -16 | -24
CCOC(=O)c1cc(-c2ccc(OC)cc2)n(CCC(=O)Nc2cccc(C)c2C)c1C | nt | 6 | nt
COc1ccccc1N=c1oc2cc(O)ccc2cc1C(=O)NCC1CCCO1 (stereo unspecified) | -17% | 2 | 19
Cc1cc(O)c2c(c1)C(=O)c1cc(O)cc(O)c1C2=O | nt | -64 | -17
COc1ccc(Cn2c(=O)[nH]c3cc(C(=O)N4CCN(c5cccc(OC)c5)CC4)ccc3c2=O)cc1 | nt | -2 | nt
Cc1ccc(NC(=O)c2nc(S(=O)(=O)Cc3ccccc3)ncc2Cl)cc1 | -75% | -31 | -86*
Cc1c(NC(=O)c2sc3c([N+](=O)[O-])cccc3c2Cl)cccc1-c1nc2ccccc2o1 | nt | -5 | nt
O=C(Cc1ccccc1[N+](=O)[O-])Nc1ccc2c(c1)OCO2 | 1% | 0 | -14
COc1ccc(/C=N/Nc2cc(C)nc(N3CCOCC3)n2)cc1 | 20% | 32* | 23
N#Cc1ccc(C23CC4(C2)[C@H](CN(CC2CCCCC2)[C@@H]4c2ccccc2)C3c2ccc(Cl)nc2)cc1 (stereo partly specified) | 16% | 17 | -72*
CCN1CCN(c2nc(Nc3cccc(C)c3)nc(N)c2[N+](=O)[O-])CC1 | 7% | -46 | -65*
COc1ccc(C(=O)Nc2ccc(NC(=O)c3ccccn3)cn2)cc1 | -4% | -22 | -14
CN1C(=O)N(C)C2(c3ccccc3)N(C)C(=O)NC12c1ccccc1 (stereo unspecified) | 0% | -6 | -57*
Cn1nnc(NCc2cc(Br)ccc2OCc2ccccc2F)n1 | 17% | -3 | 2
SMILES | Integrin act MD | DRD3 agonist | D3 antag
Cc1c(N/N=C(\C#N)C(=O)c2ccccc2)c(=O)n(-c2ccccc2)n1C | -10% | -20 | -68*
Nc1ncnc2nc(SCCOc3ccc(Cl)cc3)[nH]c12 | -13% | 0 | -13
O=C(NC1CCCCC1)c1cc(-c2ccccn2)nc2ccccc12 | -22% | -7 | -10
CCN(CC)S(=O)(=O)c1ccc(C(=O)Nc2nnc(CSC)o2)cc1 | -4% | 8 | 2
O=C1C(Cc2ccccc2)Nc2ncnc(N3CCc4ccccc4C3)c2N1Cc1ccccc1 (stereo unspecified) | -19% | 26 | -18
COc1c(F)c(F)c(C(=O)Nc2ccc3oc(-c4ccncc4)nc3c2)c(F)c1F | 14% | 7 | 15
COc1ccc(NC(=O)Cn2ncc3c([nH]c4ccccc43)c2=O)cc1Cl | nt | 2 | nt
CCOC(=O)c1c(C)oc2c1c(C=NCc1ccccn1)c(O)c1ccccc12 | 37% | 0 | -105*
CCOC(=O)c1ccc(NC(=O)CC2Nc3ccccc3NC2=O)cc1 (stereo unspecified) | nt | -5 | nt
CCCCn1c(SCC(=O)NCc2ccccc2)nc2ccc(N3CCOCC3)cc2c1=O | -15% | 34* | 35
CC(OC(=O)C1CCN(S(=O)(=O)c2ccc(C(C)(C)C)cc2)CC1)C(=O)N1CCOCC1 (stereo unspecified) | -27% | -4 | -2
COc1cc(C2N(c3ccc(F)cc3)C(=O)C3CCCN32)cc(OC)c1OC (stereo unspecified) | 36% | 0 | 7
CN(C)C(=O)CSc1nc(-c2ccccc2)nc2c1CCCC2 | -4% | -2 | -19
Cc1cc(C)n(-c2nc(Nc3ccccc3)nc(-n3nc(C)cc3C)n2)n1 | -5% | 4 | 1
O=C(O)c1cc2c(cc1NC(=O)c1c(F)cccc1F)OCCCO2 | 5% | 2 | 5
O=C1NC[C@H](Cc2ccccc2)N(CC2CCN(CCC3CCCC3)CC2)C1=O | -10% | -39 | -22
Cc1ccc(Nc2nc(N)c([N+](=O)[O-])c(N3CCOCC3)n2)cc1C | 20% | -5 | -19
CC(C)(C)c1ccccc1OCCCCCNCCO | -27%[7.66 µM] | -25 | -86*
O=S(=O)(NCc1cn2ccccc2n1)c1ccccc1F | -22% | -2 | -1
NNc1nc2sc3c(c2c(=O)[nH]1)CCc1ccccc1-3 | -7% | -6 | -55*
COc1ccc([C@H]2CC(=O)C=C(c3cccc4c3Oc3ccccc3S4)C2)cc1OC | -40% | 75* | 145
CC1CCOC2(O1)C(=O)N(CN1CCN(c3cccc(Cl)c3)CC1)c1ccccc12 (stereo unspecified) | 0% | -15 | -57*
CC1=C(C(=O)Nc2ccccc2C(=O)NC2CCCCC2C)SCCO1 (stereo unspecified) | 17% | -4 | -11
CC(C)=C(NC(=O)c1ccccc1)C(=O)N1CCOCC1 | 12% | 1 | 10
O=c1[nH]c2ccc(Cl)cc2c(-c2ccccc2)c1N1CCOCC1 | ? | 2 | 0
SMILES | Integrin act MD | DRD3 agonist | D3 antag
O=C(Oc1c(CN2CCOCC2)cc(Cl)c2cccnc12)c1cccs1 | -61% | -19 | -63*
CCOC(=O)c1c(S(=O)(=O)NCC(=O)Nc2cccc(C)n2)c(C)n(C)c1C | 5% | -1 | 1
CCOC(=O)C1=C(C)C(c2ccccc2OC)NC(=O)N1 (stereo unspecified) | 6% | -5 | ?
O=S1(=O)N=C(N2CCN(Cc3ccc4c(c3)OCO4)CC2)c2ccccc21 | 4% | -18 | -81*
COc1ccccc1C(=O)NCCOc1ccc(C(C)(C)C)cc1 | 8.9µM* | 2 | 26
CC(=O)n1cc([C@@H]2C=C(C(=O)N3CCN(Cc4ccccc4)CC3)O[C@H](OCc3ccc(CO)cc3)C2)c2ccccc21 | -23% | -62 | -61*
COCCCNS(=O)(=O)c1cc2c3c(c1)C(C)C(=O)N3CCC2 (stereo unspecified) | 13% | 0 | 19
CCc1nn2c(N)c(/C=C3\C=Nc4ccccc43)c(=O)nc2s1 | ? | -10 | -50*!
CCOc1ccccc1N(CC(=O)OC)S(C)(=O)=O | -16% | 5 | -107*
CCC(=O)Nc1ccc(C(=O)NNC(=O)c2ccccc2)cc1 | 26% | 5 | -8
O=C(O)c1cn(-c2ccccc2)nc1-c1ccc(Cl)cc1 | 12% | 9 | -54*
Cc1csc(SCC(=O)NC2CCS(=O)(=O)C2)n1 (stereo unspecified) | 16% | 30* | -6
